According to PubChem BioAssay (Tox21):
Inconclusive results are not listed. The source made the active and inactive calls. Unless noted, calls follow the shape of the dose curve; as a rule, active = well fitted curve in the direction sought with a large enough effect in the repeat runs; inconclusive = weak or mixed curves; inactive = no such curve, though single readings can be large; an effect the other way counts as inactive or inconclusive.

Tests used:
[1] = molecular target: Estrogen receptor beta (Homo sapiens) (UniProt Q92731); assay: qHTS assay to identify small molecule agonists of the estrogen receptor beta (ER-beta) signaling pathway (AID 1259377; active = well fitted activation curve with a large enough effect in the signal ratio in the repeat runs, not every such curve was filed as active; the % refers to the signal ratio)
Chain of Estrogen receptor beta (Homo sapiens) (Q92731 whole entry, looked up): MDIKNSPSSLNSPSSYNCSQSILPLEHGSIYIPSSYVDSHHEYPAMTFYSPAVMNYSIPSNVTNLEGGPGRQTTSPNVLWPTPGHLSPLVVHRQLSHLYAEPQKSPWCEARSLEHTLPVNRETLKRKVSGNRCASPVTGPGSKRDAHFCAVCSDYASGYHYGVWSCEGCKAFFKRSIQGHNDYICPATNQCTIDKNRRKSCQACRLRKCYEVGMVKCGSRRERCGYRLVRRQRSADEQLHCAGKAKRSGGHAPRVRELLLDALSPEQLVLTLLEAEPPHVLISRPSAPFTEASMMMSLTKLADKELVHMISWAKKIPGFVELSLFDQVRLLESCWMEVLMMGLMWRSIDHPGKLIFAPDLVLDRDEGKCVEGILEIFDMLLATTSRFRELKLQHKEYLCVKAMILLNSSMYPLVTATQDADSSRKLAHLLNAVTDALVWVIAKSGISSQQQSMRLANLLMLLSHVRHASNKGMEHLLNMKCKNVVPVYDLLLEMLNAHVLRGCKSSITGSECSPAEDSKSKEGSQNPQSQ
Method in brief: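 ER-beta-UAS-bla HEK293T cells in medium with 2% charcoal-stripped FBS were exposed to compounds for 16 h at 37C. Beta-lactamase reporter activity was read as fluorescence after 2 h with LiveBLAzer B/G FRET substrate at room temperature.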

[2] = molecular target: Estrogen receptor beta (Homo sapiens) (UniProt Q92731); assay: qHTS assay to identify small molecule antagonists of the estrogen receptor beta (ER-beta) signaling pathway (AID 1259378; active = well fitted inhibition curve with a large enough effect in the signal ratio in the repeat runs, not every such curve was filed as active; the % refers to the signal ratio)
Method in brief: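 ER-beta-UAS-bla HEK293T (GripTite) cells in 2% charcoal-stripped FBS medium were preincubated 6 hr at 37C, dosed with compound, then stimulated with 1 nM E2 (final) for 16 hr; beta-lactamase reporter read by B/G FRET fluorescence after 2 hr substrate loading.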

[3] = qHTS assay to identify small molecule agonists of the androgen receptor (AR) signaling pathway in the presence of an antagonist - cell viability counter screen (AID 1259379);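 also: MDA-kb2 human breast cancer cells carrying an MMTV luciferase reporter; series mostly up to about 92 µM; nearly all actives have a fitted effect of over 25% in size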
Method in brief: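 In MDA-kb2 cells (human breast carcinoma, MMTV-luciferase), compounds at 15 concentrations plus 3.0uM nilutamide; 16 hr, 37C, 0% CO2; CellTiter-Fluor fluorescence read for viability.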

[4] = qHTS assay to identify small molecule agonists of the estrogen receptor beta (ER-beta) signaling pathway - cell viability counter screen (AID 1259380); also: nearly all actives have a fitted effect of over 30% in size
Method in brief: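 Viability of ER-beta-UAS-bla HEK293T cells was determined by CellTiter-Glo luminescence following 16 hr treatment with test compounds at 37C.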

[5] = molecular target: Androgen receptor (Homo sapiens) (UniProt P10275); assay: qHTS assay to identify small molecule agonists of the androgen receptor (AR) signaling pathway in the presence of an antagonist (AID 1259381; calls by dose curve; also: nearly all actives have a fitted effect of over 15% in size)
Chain of Androgen receptor (Homo sapiens) (P10275 whole entry, looked up): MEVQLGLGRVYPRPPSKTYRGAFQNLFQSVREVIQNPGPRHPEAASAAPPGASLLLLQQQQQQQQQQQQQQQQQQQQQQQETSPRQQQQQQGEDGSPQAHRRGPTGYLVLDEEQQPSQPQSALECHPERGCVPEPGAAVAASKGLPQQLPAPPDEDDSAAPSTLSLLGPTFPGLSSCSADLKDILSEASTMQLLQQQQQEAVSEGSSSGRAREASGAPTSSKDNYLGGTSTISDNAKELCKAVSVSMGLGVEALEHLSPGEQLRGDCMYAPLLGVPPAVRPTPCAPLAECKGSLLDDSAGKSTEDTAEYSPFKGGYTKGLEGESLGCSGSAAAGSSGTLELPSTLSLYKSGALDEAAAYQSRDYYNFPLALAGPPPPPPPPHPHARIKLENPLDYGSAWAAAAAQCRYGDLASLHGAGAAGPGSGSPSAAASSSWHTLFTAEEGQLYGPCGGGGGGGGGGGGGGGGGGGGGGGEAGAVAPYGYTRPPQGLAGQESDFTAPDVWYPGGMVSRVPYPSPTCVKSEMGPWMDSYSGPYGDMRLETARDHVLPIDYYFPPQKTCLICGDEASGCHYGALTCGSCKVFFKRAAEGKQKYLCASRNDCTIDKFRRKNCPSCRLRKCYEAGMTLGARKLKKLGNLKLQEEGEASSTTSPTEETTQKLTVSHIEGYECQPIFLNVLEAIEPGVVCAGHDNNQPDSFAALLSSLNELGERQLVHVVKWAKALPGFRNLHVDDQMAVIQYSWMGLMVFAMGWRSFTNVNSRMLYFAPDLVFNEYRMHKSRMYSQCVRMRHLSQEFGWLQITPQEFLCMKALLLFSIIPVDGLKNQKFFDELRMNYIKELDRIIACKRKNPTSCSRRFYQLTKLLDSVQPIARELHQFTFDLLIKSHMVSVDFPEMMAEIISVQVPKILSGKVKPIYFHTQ
Method in brief: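 Here, 15-concentration compound series were pin-transferred onto MDA-kb2 MMTV-luciferase cells already dosed with nilutamide (3.0uM final). After 16hr at 37C, ONE-Glo was added and luminescence read 30min later at room temperature.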

[6] = molecular target: Estrogen receptor (Homo sapiens) (UniProt P03372); assay: qHTS assay to identify small molecule agonists of the estrogen receptor alpha (ER-alpha) signaling pathway in the presence of an antagonist (AID 1259383; calls by dose curve; also: top concentration of the series differs between compounds; nearly all actives have a fitted effect of over 15% in size)
Chain of Estrogen receptor (Homo sapiens) (P03372 whole entry, looked up): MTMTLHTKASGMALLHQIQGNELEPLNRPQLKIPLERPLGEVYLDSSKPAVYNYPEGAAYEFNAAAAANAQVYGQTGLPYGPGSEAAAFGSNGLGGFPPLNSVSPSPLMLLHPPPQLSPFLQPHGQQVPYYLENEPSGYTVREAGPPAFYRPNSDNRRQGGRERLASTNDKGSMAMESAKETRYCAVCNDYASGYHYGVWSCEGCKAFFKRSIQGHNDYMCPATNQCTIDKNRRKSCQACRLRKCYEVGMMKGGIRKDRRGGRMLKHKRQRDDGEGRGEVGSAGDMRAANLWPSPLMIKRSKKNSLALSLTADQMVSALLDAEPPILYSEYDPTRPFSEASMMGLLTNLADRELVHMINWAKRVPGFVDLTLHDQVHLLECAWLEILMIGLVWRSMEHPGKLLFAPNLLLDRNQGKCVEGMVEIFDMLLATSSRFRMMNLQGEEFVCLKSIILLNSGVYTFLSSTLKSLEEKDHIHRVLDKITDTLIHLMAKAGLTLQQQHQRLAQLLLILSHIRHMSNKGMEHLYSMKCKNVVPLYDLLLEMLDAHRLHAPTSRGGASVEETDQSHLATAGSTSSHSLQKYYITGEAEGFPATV
Method in brief: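 In VM7Luc4E2 cells, 4,000 per well, compounds at 15 concentrations were co-incubated 22hr at 37C with 10.0nM final ICI-182,780. Luminescence from the stably transfected 4×ERE-luciferase reporter was recorded 30min after ONE-Glo addition.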

[7] = molecular target: Progesterone receptor (Homo sapiens) (UniProt P06401); assay: qHTS assay to identify small molecule agonists of the progesterone receptor (PR) signaling pathway (AID 1346784; calls by dose curve; also: nearly all actives have a fitted effect of over 30% in size)
Chain of Progesterone receptor (Homo sapiens) (P06401 whole entry, looked up): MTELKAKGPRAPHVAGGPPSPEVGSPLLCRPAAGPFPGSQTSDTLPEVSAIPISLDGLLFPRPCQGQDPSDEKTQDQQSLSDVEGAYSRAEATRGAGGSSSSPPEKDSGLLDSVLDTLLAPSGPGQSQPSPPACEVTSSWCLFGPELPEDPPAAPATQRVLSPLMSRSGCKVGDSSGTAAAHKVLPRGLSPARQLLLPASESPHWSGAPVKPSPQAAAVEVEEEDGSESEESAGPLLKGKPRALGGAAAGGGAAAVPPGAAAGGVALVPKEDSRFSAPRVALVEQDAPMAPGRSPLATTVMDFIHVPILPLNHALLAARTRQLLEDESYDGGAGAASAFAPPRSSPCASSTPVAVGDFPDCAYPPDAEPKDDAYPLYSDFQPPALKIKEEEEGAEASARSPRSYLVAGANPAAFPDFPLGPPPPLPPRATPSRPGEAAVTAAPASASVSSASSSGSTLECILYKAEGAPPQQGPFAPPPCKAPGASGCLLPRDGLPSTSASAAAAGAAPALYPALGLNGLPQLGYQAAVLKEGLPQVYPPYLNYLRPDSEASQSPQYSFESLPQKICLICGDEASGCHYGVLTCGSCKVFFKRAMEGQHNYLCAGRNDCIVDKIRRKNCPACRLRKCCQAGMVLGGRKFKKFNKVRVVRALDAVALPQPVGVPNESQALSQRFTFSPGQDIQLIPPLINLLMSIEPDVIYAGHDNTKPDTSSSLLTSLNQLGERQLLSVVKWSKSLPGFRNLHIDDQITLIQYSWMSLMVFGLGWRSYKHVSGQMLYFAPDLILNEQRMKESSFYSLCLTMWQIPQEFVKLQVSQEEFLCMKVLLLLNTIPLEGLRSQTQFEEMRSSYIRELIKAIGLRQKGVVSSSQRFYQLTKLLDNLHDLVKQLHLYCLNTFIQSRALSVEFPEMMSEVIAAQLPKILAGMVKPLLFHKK
Method in brief: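 PR-UAS-bla HEK 293T cells (beta-lactamase reporter under UAS) in 2% charcoal-stripped FBS, dosed with 23 nL compound after 6 hr, incubated 16hr at 37C. LiveBLAzer B/G FRET substrate added, fluorescence read after 2 hours.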

[8] = molecular target: Progesterone receptor (Homo sapiens) (UniProt P06401); assay: qHTS assay to identify small molecule antagonists of the progesterone receptor (PR) signaling pathway (AID 1346795; active = well fitted inhibition curve with a large enough effect in the signal ratio in the repeat runs, not every such curve was filed as active; the % refers to the signal ratio)
Method in brief: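 PR-UAS-bla HEK293T cells with beta-lactamase reporter under UAS control, in 2% charcoal-stripped FBS, treated with compounds plus 1 nM promegestone (R5020, final) for 16 hr at 37C. Read-out: FRET beta-lactamase substrate fluorescence after 2 hr at room temperature.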

[9] = qHTS assay to identify small molecule antagonists of the progesterone receptor (PR) signaling pathway - cell viability counter screen (AID 1346798); also: series mostly up to about 92 µM; nearly all actives have a fitted effect of over 50% in size
Method in brief: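 PR-UAS-bla HEK293T cells, 3,000/well in 2% charcoal-stripped FBS medium, dosed with compounds plus R5020 agonist and incubated 16 h at 37C. Viability then measured in the same wells by CellTiter-Glo luminescence after 30 min at RT.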

[10] = qHTS assay to identify small molecule agonists of the progesterone receptor (PR) signaling pathway - cell viability counter screen (AID 1346799; calls by dose curve; also: nearly all actives have a fitted effect of over 45% in size)
Method in brief: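 Counter screen in the PR-UAS-bla HEK293T wells (2% charcoal-stripped FBS, 16 h compound exposure at 37 C) after the bla read. CellTiter-Glo added, 30 min at room temperature, luminescence read as cell viability.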

[11] = qHTS assay to identify small molecule antagonists of the TGF-beta/Smad signaling pathway - cell viability counter screen (AID 1346824); also: nearly all actives have a fitted effect of over 50% in size
Method in brief: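 SBE-bla HEK 293T cells were plated overnight at 37 C, then given compounds in DMSO plus TGF-beta1 (added as 0.25 ng/mL solution) for 5 hr. After the bla read, CellTiter-Glo was added to the same wells and luminescence read after 30 min at room temperature.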

[12] = qHTS assay to identify small molecule agonists of the TGF-beta/Smad signaling pathway - cell viability counter screen (AID 1346829); also: top concentration of the series differs between compounds; nearly all actives have a fitted effect of over 45% in size
Method in brief: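 In parallel with the Smad reporter read, viability of HEK 293T cells stably carrying SBE-bla is quantified by ATP luminescence following 5 hr compound treatment.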

[13] = qHTS assay to identify small molecule agonists of the TGF-beta/Smad signaling pathway (AID 1346859; active = well fitted activation curve with a large enough effect in the signal ratio in the repeat runs, not every such curve was filed as active; the % refers to the signal ratio; also: series mostly up to about 77 µM)
Method in brief: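 SBE-bla HEK293T cells plated overnight, then compound exposure for 5 h at 37 C. Beta-lactamase reporter read with LiveBLAzer B/G FRET substrate after 2 h at room temperature, fluorescence at 405 nm excitation, 460/530 nm emission.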

[14] = qHTS assay to identify small molecule antagonists of the estrogen receptor beta (ER-beta) signaling pathway - cell viability counter screen (AID 1259382); also: series mostly up to about 92 µM; nearly all actives have a fitted effect of over 55% in size
Method in brief: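 Tox21 10K library tested in qHTS format on ER-beta-bla HEK293T cells stimulated with 1nM E2; 16 hr treatment at 37C. Same-well CellTiter-Glo luminescence served as the cell viability measure.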

[15] = qHTS assay to identify small molecule agonists or antagonists of the thyroid stimulating hormone receptor (TSHR) signaling pathway - wild type cell line counter screen (AID 1259384; calls by dose curve)
Method in brief: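 Wild-type HEK293 cells were plated 18 h at 37 C/5% CO2, pin-dosed with compound plus Ro20-1724 medium, held 30 min at room temperature, then given cAMP-d2 and anti-cAMP-cryptate; fluorescence was read after 1 h. Fifteen concentrations, triplicate.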

[16] = qHTS assay to identify small molecule agonists of the estrogen receptor alpha (ER-alpha) signaling pathway in the presence of an antagonist - cell viability counter screen (AID 1259386);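 also: series mostly up to about 92 µM; cells exposed to compounds for 22 h at 37 °C before the viability read; nearly all actives have a fitted effect of over 30% in size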
Method in brief: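 Fluorescent CellTiter-Fluor viability signal from VM7Luc4E2 cells, with the reagent added during the final hour of a 22hr compound exposure at 37C in the presence of 10.0nM ICI-182,780.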

[17] = molecular target: Thyrotropin-releasing hormone receptor (Homo sapiens) (UniProt P34981); assay: qHTS assay to identify small molecule antagonists of the thyrotropin-releasing hormone receptor (TRHR) signaling pathway (AID 1346877; active = well fitted inhibition curve with a large enough effect in the repeat runs, not every such curve was filed as active; also: series mostly up to about 51 µM)
Chain of Thyrotropin-releasing hormone receptor (Homo sapiens) (P34981 whole entry, looked up): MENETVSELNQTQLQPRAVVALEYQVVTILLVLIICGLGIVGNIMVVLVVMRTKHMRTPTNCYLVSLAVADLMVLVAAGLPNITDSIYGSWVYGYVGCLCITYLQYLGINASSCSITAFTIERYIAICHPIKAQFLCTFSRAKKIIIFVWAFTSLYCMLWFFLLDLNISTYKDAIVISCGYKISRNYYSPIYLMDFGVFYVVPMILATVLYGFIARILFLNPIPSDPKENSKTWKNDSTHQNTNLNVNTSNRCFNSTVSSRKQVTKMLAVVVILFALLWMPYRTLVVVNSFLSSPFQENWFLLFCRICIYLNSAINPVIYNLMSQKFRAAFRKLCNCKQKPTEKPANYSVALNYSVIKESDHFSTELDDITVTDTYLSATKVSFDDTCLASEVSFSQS
Method in brief: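 In this cell-based calcium flux format, HEK293 cells expressing TRHR received test compound for 5 min before the agonist TRH (1 nM final). Dye loading lasted 2 h at 37 °C.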

[18] = molecular target: Thyrotropin-releasing hormone receptor (Homo sapiens) (UniProt P34981); assay: qHTS assay to identify small molecule agonists of the thyrotropin-releasing hormone receptor (TRHR) signaling pathway (AID 1346891; calls by dose curve; also: series mostly up to about 58 µM)
Method in brief: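 HEK293 cells expressing TRHR plated 18 h at 37 C/5% CO2, calcium dye-loaded 2 h at 37 C, then compound added (agonist mode); kinetic calcium fluorescence read 3 min at 1 s intervals; 15 concentrations in triplicate.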

[19] = Human pregnane X receptor (PXR) small molecule agonists, qHTS cell viability counter screen (AID 1346977); also: nearly all actives have a fitted effect of over 50% in size
Method in brief: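 PXR-Luc HepG2 cells (2,000/well, 5% charcoal-stripped FBS) preincubated 5 hr, then exposed to compounds 24 hr at 37 C. Viability read in the same wells by CellTiter-Fluor fluorescence, reagent added at 23 hr, 1 hr incubation.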

[20] = molecular target: Thyrotropin receptor (Homo sapiens) (UniProt P16473); assay: qHTS assay to identify small molecule antagonists of the thyroid stimulating hormone receptor (TSHR) signaling pathway (AID 1259385; calls by dose curve; also: nearly all actives have a fitted effect of over 20% in size)
Chain of Thyrotropin receptor (Homo sapiens) (P16473 whole entry, looked up): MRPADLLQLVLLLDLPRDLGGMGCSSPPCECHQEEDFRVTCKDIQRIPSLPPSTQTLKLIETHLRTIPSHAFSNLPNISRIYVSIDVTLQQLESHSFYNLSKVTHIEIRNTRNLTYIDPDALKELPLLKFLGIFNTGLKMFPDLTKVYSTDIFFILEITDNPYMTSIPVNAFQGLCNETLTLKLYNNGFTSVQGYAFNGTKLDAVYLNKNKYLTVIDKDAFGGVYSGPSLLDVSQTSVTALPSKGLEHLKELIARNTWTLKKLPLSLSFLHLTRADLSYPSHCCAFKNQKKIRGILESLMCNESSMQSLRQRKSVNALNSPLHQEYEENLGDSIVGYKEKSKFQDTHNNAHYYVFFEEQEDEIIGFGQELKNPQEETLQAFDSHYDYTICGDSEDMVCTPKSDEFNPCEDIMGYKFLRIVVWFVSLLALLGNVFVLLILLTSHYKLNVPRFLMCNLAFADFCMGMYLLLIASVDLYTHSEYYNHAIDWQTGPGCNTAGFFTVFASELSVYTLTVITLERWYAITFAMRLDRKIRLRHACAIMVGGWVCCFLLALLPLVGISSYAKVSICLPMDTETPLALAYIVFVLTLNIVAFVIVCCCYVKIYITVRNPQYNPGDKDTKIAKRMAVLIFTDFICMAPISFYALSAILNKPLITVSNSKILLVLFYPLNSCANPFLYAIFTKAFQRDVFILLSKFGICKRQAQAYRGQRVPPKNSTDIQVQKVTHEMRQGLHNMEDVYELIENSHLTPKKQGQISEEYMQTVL
Method in brief: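 TSHR-HEK293 cells were plated and held 18 h at 37C/5% CO2, then given compound plus Ro20-1724 and stimulated with TSH at 1.5 ng/mL final. After 30 min at room temperature, cAMP was detected with cAMP-d2/anti-cAMP-cryptate (1 h) by fluorescence.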

Measured: Potency

CC1CCCC(=O)C1=O (stereo not drawn)
not listed: [14] | [15] | [16] | [17] | [18] | [19] | [20]
inactive: all other assays above

C[C@H](CS)C(=O)N1CCC[C@H]1C(=O)O
not listed: [6] | [8] | [11] | [20]
inactive: all other assays above

O=C(O)c1cccc(C[C@@H]2COc3ccc(OCc4nc5cc(F)ccc5s4)cc3[C@@H]2O)c1
not listed: [5]
inactive: all other assays above

CC(C)(C)CCCCCCOC(=O)c1ccccc1C(=O)OCCCCCCC(C)(C)C
not listed: [5] | [8] | [16]
inactive: all other assays above

CN1C(CSCC(F)(F)F)Nc2cc(Cl)c(S(N)(=O)=O)cc2S1(=O)=O (stereo not drawn)
not listed: [9] | [13] | [17] | [18]
inactive: all other assays above

CC(C)COC(=O)COc1cc(Cl)c(Cl)cc1Cl
not listed: [5] | [7] | [11] | [19] | [20]
inactive: all other assays above

C=CCOC(=O)COCCC(C)C
not listed: [5] | [9] | [13] | [16]
inactive: all other assays above

CCOc1ncc(F)c(=O)[nH]1
not listed: [5] | [9] | [10] | [11]
inactive: all other assays above
